In PubChem BioAssay (EPA / NIEHS) one finds AC50 and outcome data, which are given here for eight compounds.

Settings in all cases: mRNA level, 48 h; actives raise or lower the signal
Read-out in assay [1]: MYC, MYC (gene 4609)
Put plainly: LTEA_HepaRG_MYC: Life Technologies and Expression Analysis (LTEA) Assay for MYC using HepaRG (AID 2283518). The method in brief:
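qRT-PCR read-out of MYC transcript (Fluidigm TaqMan, housekeeping-normalized) after 48 h chemical exposure of HepaRG cells; eight concentrations, top 100 uM, half-log steps. Bidirectional curve fitting against 0.5% DMSO vehicle baseline.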

Read-out in assay [2]: Paternally Expressed 10 (PEG10), PEG10 (gene 23089)
Briefly: LTEA_HepaRG_PEG10: Life Technologies and Expression Analysis (LTEA) Assay for Paternally Expressed 10 (PEG10) using HepaRG (AID 2283520).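 As to AC50: differentiated HepaRG human liver cells in serum-free induction medium with 0.5% DMSO; PEG10 transcript by qRT-PCR normalised to ACTB GAPDH and POLR2A.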 The method in brief:
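qRT-PCR read-out: PEG10 mRNA normalised to three housekeeping genes, fitted bidirectionally against 0.5% DMSO vehicle. HepaRG cells received test chemicals for 48 h in serum-free induction medium, 8 points, top 100 uM, half-log steps.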

Read-out in assay [3]: Protein phosphatase 2A (PPP2R4), PTPA (gene 5524)
Put plainly: LTEA_HepaRG_PPP2R4: Life Technologies and Expression Analysis (LTEA) Assay for Protein phosphatase 2A (PPP2R4) using HepaRG (AID 2283522). The method in brief:
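HepaRG, 48 h exposure, 8-pt half-log series from 100 uM, 0.5% DMSO vehicle, duplicates. Readout: PPP2R4 mRNA, Fluidigm qRT-PCR, housekeeping-normalized. Bidirectional curve fit vs DMSO baseline.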

Read-out in assay [4]: Phosphatase and tensin (PTEN), PTEN (gene 5728)
Briefly: LTEA_HepaRG_PTEN: Life Technologies and Expression Analysis (LTEA) Assay for Phosphatase and tensin (PTEN) using HepaRG (AID 2283523). In short, it runs like this:
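HepaRG, 48 h exposure, 8-pt half-log series from 100 uM top, 0.5% DMSO vehicle, duplicates. Readout: Fluidigm qRT-PCR of PTEN transcript; housekeeping normalization (ACTB, GAPDH, POLR2A). Gain or loss fitted relative to DMSO baseline.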

Read-out in assay [5]: solute carrier (SLC22A1), SLC22A1 (gene 6580)
Briefly: LTEA_HepaRG_SLC22A1: Life Technologies and Expression Analysis (LTEA) Assay for solute carrier (SLC22A1) using HepaRG (AID 2283524).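 As to AC50: differentiated human HepaRG liver cells in serum-free induction medium.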 The method in brief: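 qRT-PCR readout (TaqMan, Fluidigm arrays) of SLC22A1 transcript, normalized to three housekeeping genes; bidirectional curve fit relative to 0.5% DMSO vehicle. Differentiated human HepaRG cells, 48 h chemical exposure, top concentration 100 uM, half-log steps, eight points.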

Read-out in assay [6]: Pyruvate Dehydrogenase Kinase 4 (PDK4), PDK4 (gene 5166)
Briefly: LTEA_HepaRG_PDK4: Life Technologies and Expression Analysis (LTEA) Assay for Pyruvate Dehydrogenase Kinase 4 (PDK4) using HepaRG (AID 2283525). The method in brief:
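HepaRG (human liver line), 48 h chemical exposure, 8-pt half-log CRC top 100 uM, 0.5% DMSO vehicle, duplicates. Readout: TaqMan qRT-PCR of PDK4 mRNA, housekeeping-normalized; gain/loss fit relative to DMSO baseline.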

Read-out in assay [7]: NAD(P)H dehydrogenase [quinone] 1 (NQO1), NQO1 (gene 1728)
Briefly: LTEA_HepaRG_NQO1: Life Technologies and Expression Analysis (LTEA) Assay for NAD(P)H dehydrogenase [quinone] 1 (NQO1) using HepaRG (AID 2283526). The method in brief: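 qRT-PCR read-out (Fluidigm TaqMan), normalized to three housekeeping genes, after 48 h chemical exposure of HepaRG cells. Concentrations: eight points, top 100 uM, half-log steps, 0.5% DMSO vehicle. Gain or loss of signal fitted relative to DMSO.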

Read-out in assay [8]: Nuclear factor erythroid 2-related factor 2 (Homo sapiens) (UniProt Q16236)
Put plainly: LTEA_HepaRG_NFE2L2: Life Technologies and Expression Analysis (LTEA) Assay for Nuclear factor erythroid 2-related factor 2 (NFE2L2) Transcription Factor using HepaRG (AID 2283527). The method in brief: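 HepaRG, 48 h dosing, 8-pt half-log series from 100 uM in 0.5% DMSO, duplicates. Read-out: NFE2L2 mRNA by qRT-PCR (ACTB/GAPDH/POLR2A normalization). Bidirectional curve fit vs DMSO baseline.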

Read-out in assay [9]: succinate dehydrogenase complex iron sulfur subunit B (SDHB), SDHB (gene 6390)
Put plainly: LTEA_HepaRG_SDHB: Life Technologies and Expression Analysis (LTEA) Assay for succinate dehydrogenase complex iron sulfur subunit B (SDHB) using HepaRG (AID 2283528). The method in brief: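 SDHB transcript level read by TaqMan qRT-PCR, housekeeping-normalised (ACTB, GAPDH, POLR2A), after 48 h chemical treatment of plated HepaRG cells; eight concentrations top 100 uM, half-log steps, 0.5% DMSO, duplicates; fitted both directions against DMSO.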

Read-out in assay [10]: Signal transducer and activator of transcription 3 (Homo sapiens) (UniProt P40763)
Briefly: LTEA_HepaRG_STAT3: Life Technologies and Expression Analysis (LTEA) Assay for Signal transducer and activator of transcription (STAT3) using HepaRG (AID 2283529). The method in brief:
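HepaRG, 48 h exposure, 8-pt half-log series (top 100 uM), 0.5% DMSO vehicle, duplicates. Readout: STAT3 transcript by Fluidigm qRT-PCR, housekeeping-normalized; bidirectional fit vs DMSO baseline.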

Read-out in assay [11]: solute carrier (SLCO1B1), SLCO1B1 (gene 10599)
Put plainly: LTEA_HepaRG_SLCO1B1: Life Technologies and Expression Analysis (LTEA) Assay for solute carrier (SLCO1B1) using HepaRG (AID 2283530). In short, it runs like this: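 SLCO1B1 transcript read by qRT-PCR (Fluidigm arrays), normalized to three housekeeping genes, after 48 h chemical exposure of HepaRG cells; bidirectional concentration-response fitting versus 0.5% DMSO baseline. Eight-point half-log series, maximum 100 uM.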

Read-out in assay [12]: sulfotransferase 2A1 (SULT2A1), SULT2A1 (gene 6822)
Put plainly: LTEA_HepaRG_SULT2A1: Life Technologies and Expression Analysis (LTEA) Assay for sulfotransferase 2A1 (SULT2A1) using HepaRG (AID 2283531). In short, it runs like this:
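HepaRG, 48 h chemical exposure, 8-pt half-log curve from 100 uM in 0.5% DMSO, duplicates. Readout: TaqMan qRT-PCR of SULT2A1 mRNA, housekeeping-normalized. Bidirectional fit vs DMSO baseline.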

Read-out in assay [13]: Transforming Growth Factor (TGFA), TGFA (gene 7039)
Briefly: LTEA_HepaRG_TGFA: Life Technologies and Expression Analysis (LTEA) Assay for Transforming Growth Factor (TGFA) using HepaRG (AID 2283532). The method in brief:
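qRT-PCR read-out of TGFA transcript, normalized to three housekeeping genes, fitted bidirectionally against 0.5% DMSO baseline. Human HepaRG cultures received chemicals for 48 h at eight half-log concentrations, top 100 uM.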

Read-out in assay [14]: TIMP1, TIMP1 (gene 7076)
Put plainly: LTEA_HepaRG_TIMP1: Life Technologies and Expression Analysis (LTEA) Assay for TIMP1 using HepaRG (AID 2283534). In short, it runs like this: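 HepaRG, 48 h exposure, 8-pt half-log series from 100 uM in 0.5% DMSO, duplicates; TIMP1 transcript by Fluidigm qRT-PCR, housekeeping-normalized; bidirectional curve fit vs DMSO baseline.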

Read-out in assay [15]: Tumor necrosis factor receptor 1 (TNFRSF1A), TNFRSF1A (gene 7132)
Briefly: LTEA_HepaRG_TNFRSF1A: Life Technologies and Expression Analysis (LTEA) Assay for Tumor necrosis factor receptor 1 (TNFRSF1A) using HepaRG (AID 2283535). The method in brief:
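HepaRG, 48 h plating then 48 h chemical exposure, serum-free induction media; 8-pt CRC from 100 uM, half-log, 0.5% DMSO vehicle, duplicates. Readout: TaqMan qRT-PCR (Fluidigm), housekeeping-gene normalized; bidirectional fit vs DMSO.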

Read-out in assay [16]: Thyroid Hormone Responsive (THRSP), THRSP (gene 7069)
Briefly: LTEA_HepaRG_THRSP: Life Technologies and Expression Analysis (LTEA) Assay for Thyroid Hormone Responsive (THRSP) using HepaRG (AID 2283536). The method in brief: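 qRT-PCR read-out (Fluidigm TaqMan), housekeeping-normalized (ACTB/GAPDH/POLR2A). HepaRG, 48 h chemical exposure, 8-pt half-log series from 100 uM in 0.5% DMSO, duplicates. Bidirectional curve fit vs 0.5% DMSO baseline.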

Read-out in assay [17]: Cellular tumor antigen p53 (Homo sapiens) (UniProt P04637)
Briefly: LTEA_HepaRG_TP53: Life Technologies and Expression Analysis (LTEA) Assay for Tumor Protein P53 (TP53) using HepaRG (AID 2283537). In short, it runs like this: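 TP53 transcript measured by qRT-PCR, normalized to three housekeeping genes, after 48 h treatment of human HepaRG cultures with chemicals from 100 uM downward in half-log steps (0.5% DMSO vehicle, serum-free induction medium). Up- or down-regulation fitted against DMSO.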

Read-out in assay [18]: Nuclear factor NF-kappa-B p105 subunit (Homo sapiens) (UniProt P19838)
Briefly: LTEA_HepaRG_NFKB1: Life Technologies and Expression Analysis (LTEA) Assay for Nuclear Factor Kappa B Subunit 1 (NFKB1) using HepaRG (AID 2283521).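 As to outcome: differentiated human HepaRG liver cells in serum-free induction medium.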 In short, it runs like this: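 NFKB1 transcript was measured by TaqMan qRT-PCR on Fluidigm arrays, normalised to three housekeeping genes and fitted in both directions against 0.5% DMSO. HepaRG cells were dosed in duplicate for 48 h in serum-free induction medium, eight half-log steps from 100 uM.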

A structure can be active in one record and inactive in another. Activity calls are given as the source filed them. The calls were made as follows: active = hit-call score of the fitted dose curve at least 0.9, where 1 is the maximum; inactive = score below 0.9.

Nuclear factor erythroid 2-related factor 2 (Homo sapiens), sequence (Q16236 whole entry, looked up): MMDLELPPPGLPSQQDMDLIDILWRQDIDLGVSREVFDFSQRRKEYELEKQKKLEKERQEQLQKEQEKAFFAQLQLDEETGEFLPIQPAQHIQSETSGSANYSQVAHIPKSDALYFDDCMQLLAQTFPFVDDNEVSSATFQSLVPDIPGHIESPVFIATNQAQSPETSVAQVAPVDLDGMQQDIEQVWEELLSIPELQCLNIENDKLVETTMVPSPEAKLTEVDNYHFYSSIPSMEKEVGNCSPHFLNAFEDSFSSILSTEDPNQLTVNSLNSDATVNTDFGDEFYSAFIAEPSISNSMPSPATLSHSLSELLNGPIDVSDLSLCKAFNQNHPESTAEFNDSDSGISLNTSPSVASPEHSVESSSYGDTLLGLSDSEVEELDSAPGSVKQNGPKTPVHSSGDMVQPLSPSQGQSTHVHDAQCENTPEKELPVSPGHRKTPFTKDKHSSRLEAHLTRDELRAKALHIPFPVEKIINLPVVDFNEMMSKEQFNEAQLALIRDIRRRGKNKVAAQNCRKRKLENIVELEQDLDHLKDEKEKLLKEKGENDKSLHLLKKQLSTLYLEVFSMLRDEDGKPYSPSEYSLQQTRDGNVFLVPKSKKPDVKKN
Signal transducer and activator of transcription 3 (Homo sapiens), sequence (P40763 whole entry, looked up): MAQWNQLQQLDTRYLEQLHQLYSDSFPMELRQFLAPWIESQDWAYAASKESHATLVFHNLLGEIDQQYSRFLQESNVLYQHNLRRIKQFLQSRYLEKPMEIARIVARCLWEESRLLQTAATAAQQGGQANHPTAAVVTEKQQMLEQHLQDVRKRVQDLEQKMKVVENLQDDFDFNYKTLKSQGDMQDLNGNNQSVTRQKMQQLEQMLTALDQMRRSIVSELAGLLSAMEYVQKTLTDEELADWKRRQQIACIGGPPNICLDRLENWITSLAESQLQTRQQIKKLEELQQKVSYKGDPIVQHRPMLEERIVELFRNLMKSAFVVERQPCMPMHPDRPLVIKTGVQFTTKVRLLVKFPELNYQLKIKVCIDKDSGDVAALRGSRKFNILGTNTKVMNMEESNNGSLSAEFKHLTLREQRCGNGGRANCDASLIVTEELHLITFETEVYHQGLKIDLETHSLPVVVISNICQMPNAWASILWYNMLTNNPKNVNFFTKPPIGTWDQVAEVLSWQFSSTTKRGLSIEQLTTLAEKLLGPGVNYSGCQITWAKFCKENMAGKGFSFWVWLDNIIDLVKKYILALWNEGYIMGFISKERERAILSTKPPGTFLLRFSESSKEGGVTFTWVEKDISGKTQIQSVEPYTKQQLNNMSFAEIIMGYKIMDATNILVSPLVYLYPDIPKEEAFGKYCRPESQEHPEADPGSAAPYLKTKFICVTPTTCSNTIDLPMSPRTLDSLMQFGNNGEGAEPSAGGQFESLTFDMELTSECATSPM
Cellular tumor antigen p53 (Homo sapiens), sequence (P04637 whole entry, looked up): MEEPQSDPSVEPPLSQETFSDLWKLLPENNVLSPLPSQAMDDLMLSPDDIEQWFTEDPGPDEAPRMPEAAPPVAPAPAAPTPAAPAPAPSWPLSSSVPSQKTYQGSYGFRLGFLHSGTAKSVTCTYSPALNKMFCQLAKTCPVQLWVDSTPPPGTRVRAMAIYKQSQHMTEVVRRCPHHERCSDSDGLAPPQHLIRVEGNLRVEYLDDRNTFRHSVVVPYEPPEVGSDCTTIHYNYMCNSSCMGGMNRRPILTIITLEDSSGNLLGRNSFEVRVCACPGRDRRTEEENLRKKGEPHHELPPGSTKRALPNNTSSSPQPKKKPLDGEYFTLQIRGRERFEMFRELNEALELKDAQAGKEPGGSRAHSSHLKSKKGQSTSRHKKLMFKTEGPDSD
Nuclear factor NF-kappa-B p105 subunit (Homo sapiens), sequence (P19838 whole entry, looked up): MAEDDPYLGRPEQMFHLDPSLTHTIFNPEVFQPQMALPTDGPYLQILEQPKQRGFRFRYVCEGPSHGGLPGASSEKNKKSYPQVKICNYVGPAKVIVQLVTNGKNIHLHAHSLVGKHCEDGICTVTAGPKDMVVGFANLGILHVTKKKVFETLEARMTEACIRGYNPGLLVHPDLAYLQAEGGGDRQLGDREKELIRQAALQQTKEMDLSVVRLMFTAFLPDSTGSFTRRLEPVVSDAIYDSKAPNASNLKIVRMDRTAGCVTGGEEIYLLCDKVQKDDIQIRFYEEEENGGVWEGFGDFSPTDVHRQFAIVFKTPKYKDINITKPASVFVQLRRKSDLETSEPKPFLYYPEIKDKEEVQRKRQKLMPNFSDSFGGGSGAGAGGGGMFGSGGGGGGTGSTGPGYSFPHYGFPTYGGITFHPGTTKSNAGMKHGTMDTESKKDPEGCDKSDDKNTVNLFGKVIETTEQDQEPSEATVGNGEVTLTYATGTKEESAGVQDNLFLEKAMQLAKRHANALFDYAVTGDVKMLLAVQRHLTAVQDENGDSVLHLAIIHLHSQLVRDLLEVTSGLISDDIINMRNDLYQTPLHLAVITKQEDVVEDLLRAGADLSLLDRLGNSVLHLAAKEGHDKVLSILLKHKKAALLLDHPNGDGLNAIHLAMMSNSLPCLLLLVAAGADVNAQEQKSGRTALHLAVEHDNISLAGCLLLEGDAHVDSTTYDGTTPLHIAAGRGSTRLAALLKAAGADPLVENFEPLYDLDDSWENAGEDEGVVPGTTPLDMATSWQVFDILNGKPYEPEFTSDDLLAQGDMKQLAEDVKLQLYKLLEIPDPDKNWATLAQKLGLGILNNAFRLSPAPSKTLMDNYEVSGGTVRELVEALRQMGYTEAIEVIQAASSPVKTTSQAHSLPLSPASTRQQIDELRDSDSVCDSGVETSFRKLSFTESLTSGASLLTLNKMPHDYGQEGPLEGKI

By AC50 is commonly meant the concentration at which the activity in the assay is half-maximal. On to `N#Cc1nn(-c2c(Cl)cc(C(F)(F)F)cc2Cl)c(N)c1S(=O)C(F)(F)F` (configuration not stated), for which the AC50 in assay [1] was 35.1 µM (active); in assay [2], 23.6 µM (active); in assay [3], 11.5 µM (active); in assay [5] it was 19.6 µM (active); in assay [6], 23.1 µM (active); in assay [7], 81.6 µM (active). Besides, the concentration at half-maximal activity (AC50) is 83 µM (active) in [8]; 36.2 µM (active) in [11]; 50.2 µM (active) in assay [12]; 33.2 µM (active) in assay [13]; 66.7 µM (active) in assay [14]; 27.3 µM (active) in assay [16]. Besides, the AC50 in [17] was 32 µM (active). For the same compound, the compound was called inactive in [4], in [9], in [10] and in assay [15].
For the compound `CCOC(=O)CC(SP(=S)(OC)OC)C(=O)OCC` (configuration not stated), the compound was classed as inactive in assay [1], in assay [2], in assay [18], in [3], in assay [4] and in assay [5]. Besides, the compound was classed as inactive in [6], in assay [7], in [8], in assay [9], in assay [10] and in assay [11]. Besides, the outcome in assay [13], in [15], in assay [16] and in assay [17] was inactive.
Take `O=C(O)c1nc(Cl)ccc1Cl`: the result in assay [1], in assay [2], in assay [3], in assay [4], in [5] and in assay [6] was inactive. In addition, the outcome in assay [7], in assay [8], in [9], in assay [10], in [11] and in [13] was inactive. For the same compound, the compound was called inactive in [15], in [16] and in [17]. Further, in [6], the half-maximal activity concentration (AC50) is 50 µM (active).
As for `CCOC(=O)C(Cl)Cc1cc(-n2nc(C)n(C(F)F)c2=O)c(F)cc1Cl` (configuration not stated), the outcome in assay [1], in [2], in assay [18], in assay [3], in assay [4] and in assay [5] was inactive. The compound was called inactive in assay [6], in [7], in assay [8], in [9], in assay [10] and in [11]. Besides, the compound was classed as inactive in [13], in [15], in assay [16] and in [17].
As to `CC(C)C1(C)N=C(c2nc3ccccc3cc2C(=O)O)NC1=O` (configuration not stated), the outcome in assay [1], in assay [2], in [18], in [3], in assay [4] and in assay [5] was inactive. Further, the compound was classed as inactive in [6], in assay [7], in assay [8], in [9], in assay [10] and in assay [11]. Besides, the result in [13], in [15], in [16] and in assay [17] was inactive.
Consider `CCOP(=S)(OCC)SCn1c(=O)oc2cc(Cl)ccc21`, for which the result in [1], in assay [2], in [3], in [4], in assay [5] and in assay [6] was inactive. Moreover, the result in [7], in assay [8], in assay [9], in assay [10], in assay [11] and in [13] was inactive. For the same compound, the compound was called inactive in assay [15], in [16] and in assay [17].
As for `Fc1ccc(Oc2ccnc3cc(Cl)cc(Cl)c23)cc1`, the compound was classed as inactive in assay [1], in [3], in assay [4], in [7], in assay [8] and in assay [9]. For the same compound, the call in [10], in assay [11], in assay [13], in assay [15] and in [17] was inactive. Besides, the AC50 was 33.5 µM (active) in assay [2], 97.8 µM (active) in [5], 50 µM (active) in assay [6] and 76.2 µM (active) in assay [16].
`N#Cc1cc(Br)c(O)c(Br)c1`: the compound was called inactive in assay [1] and in [13]. Also, the AC50 was 10.5 µM (active) in assay [2]; 5.8 µM (active) in [18]; 10.7 µM (active) in assay [3]; 26.1 µM (active) in assay [4]; 16.2 µM (active) in assay [5]; 9.64 µM (active) in [6]. The AC50 in assay [7] is 11.9 µM (active); in assay [8], 10.3 µM (active); in assay [9] it was 7.28 µM (active); in assay [10], 3.27 µM (active); in assay [11], 17.8 µM (active); in assay [15], 16.9 µM (active). The half-maximal activity concentration (AC50) in assay [16] is 22.6 µM (active); in assay [17], 10.4 µM (active).
